HEK cytotox: Cytotoxic Profiling in HEK 293 Cell Line of Diverse Libraries Using Quantitative High-Throughput Screening | hit rate 6.6% among 94,000 | Potency, µM (doses to about 115 µM), inactives show at the top dose activity change, negative = cytotoxicity, actives largely listed as inhibitors | HEK 293 viability, ATP luminescence (CellTiter-Glo), 48-72 h | AID 1345083, 2018; also: nearly all actives have a fitted effect of over 60% in size
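CellTiter-Glo luminescence (cellular ATP) was read after 48 or 72 hr of compound exposure at 37 degree Celsius. Cells were HEK 293 plated at 250 cells/well.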
3T3 cytotox: Cytotoxic Profiling in NIH 3T3 Cell Line of Diverse Libraries Using Quantitative High-Throughput Screening; NIH 3T3 viability, CellTiter-Glo ATP luminescence, 48-72 h; Potency, µM (titrated, usually from 96.7 µM), for the others: at the highest dose activity change, negative = cytotoxicity, usual class: inhibitors; hit rate 4.3% among 94,000; also: nearly all actives have a fitted effect of over 55% in size
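NIH 3T3 cells at 400 cells/well received 23 nL of compound by pintool and were incubated 48 or 72 h at 37 °C. Viability was read as ATP-coupled CellTiter-Glo luminescence.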
GPT2 inh: Primary qHTS assay for inhibitors of Glutamate pyruvate transaminase 2 (GPT2). Alanine aminotransferase 2 (Homo sapiens), Q8TD30. Recombinant GPT2, coupled pyruvate oxidase/HRP Amplex Red fluorescence. Potency, µM (top dose mostly 57.7 µM), without a hit: at the top dose activity change, negative = inhibition, actives largely listed as inhibitors. hit rate 0.25% among 100,000. AID 1671188, 2021; also: nearly all actives have a fitted effect of over 60% in size
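Fluorescence read-out: pyruvate from GPT2 turnover coupled to pyruvate oxidase, HRP and Amplex Red (0.2mM ThPP, 0.2U/mL PO and HRP, 50uM Amplex final). Substrates 250uM a-KG, 2mM L-alanine; enzyme 10ng/uL; 30 min RT.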
Luciferase inh: Firefly luciferase inhibition profiling of diverse chemical library using quantitative high-throughput screening. Luciferin 4-monooxygenase (Photinus pyralis), P08659. purified P. pyralis luciferase, luminescence, biochemical. Potency, µM (series often up to 115 µM), usual class: inhibitors. hit rate 2.5% among 76,000. AID 1347043, 2019; also: nearly all actives have a fitted effect of over 65% in size
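Inhibitors were tested against purified firefly luciferase in a biochemical, low-substrate format (both substrates at 10uM) and luminescence measured with a CCD imager.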
hNpr1 antagonist: Natriuretic polypeptide receptor (hNpr1) antagonism - Primary qHTS. hit rate 1.6% among 76,000. AID 1347048, 2019. HEK293 hNpr1 GloSensor cGMP, ANP-stimulated luminescence. Atrial natriuretic peptide receptor 1 (Homo sapiens), P16066. Potency, µM (series often up to 46.3 µM), for inactives: at the highest dose activity change, negative = inhibition, usual class: inhibitors; calls by dose curve; also: nearly all actives have a fitted effect of over 60% in size
Target sequence (P16066 whole entry, looked up): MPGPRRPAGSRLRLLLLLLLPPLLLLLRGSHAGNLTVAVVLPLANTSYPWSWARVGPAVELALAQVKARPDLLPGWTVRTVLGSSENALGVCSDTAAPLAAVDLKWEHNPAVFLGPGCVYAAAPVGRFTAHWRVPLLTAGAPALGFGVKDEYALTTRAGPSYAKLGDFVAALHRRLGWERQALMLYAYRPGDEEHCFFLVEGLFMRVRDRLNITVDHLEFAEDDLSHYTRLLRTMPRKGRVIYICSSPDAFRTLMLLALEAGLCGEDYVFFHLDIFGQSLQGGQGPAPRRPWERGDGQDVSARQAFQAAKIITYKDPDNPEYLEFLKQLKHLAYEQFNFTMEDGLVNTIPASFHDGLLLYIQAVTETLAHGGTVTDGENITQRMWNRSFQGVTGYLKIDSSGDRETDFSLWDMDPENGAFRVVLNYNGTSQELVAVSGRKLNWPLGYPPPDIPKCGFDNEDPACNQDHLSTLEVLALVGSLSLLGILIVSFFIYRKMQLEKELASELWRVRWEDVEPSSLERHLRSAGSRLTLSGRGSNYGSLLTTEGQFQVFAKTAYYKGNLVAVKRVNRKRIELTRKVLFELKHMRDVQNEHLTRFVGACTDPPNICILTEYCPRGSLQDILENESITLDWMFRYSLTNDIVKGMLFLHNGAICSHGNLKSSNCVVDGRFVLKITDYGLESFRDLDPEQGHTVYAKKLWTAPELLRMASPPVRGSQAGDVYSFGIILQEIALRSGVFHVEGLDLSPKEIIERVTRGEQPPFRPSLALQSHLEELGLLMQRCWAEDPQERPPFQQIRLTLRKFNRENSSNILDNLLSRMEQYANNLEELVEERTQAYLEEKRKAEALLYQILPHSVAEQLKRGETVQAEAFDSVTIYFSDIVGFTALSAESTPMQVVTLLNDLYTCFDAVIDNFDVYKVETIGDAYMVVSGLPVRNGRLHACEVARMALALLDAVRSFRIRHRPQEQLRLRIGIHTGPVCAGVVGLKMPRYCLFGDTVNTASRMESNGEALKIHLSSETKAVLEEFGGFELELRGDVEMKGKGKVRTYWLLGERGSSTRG
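HEK293 cells stably expressing human Npr1 and cGMP GloSensor pGS-40F, loaded 2 h with 2% GloSensor reagent, given compound 30 min at room temperature. Luminescence read before and 20 min after 0.1 nM hNppA.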
Numbers without * were called inactive; i = inactive; ? = inconclusive; · = no result shown; [ ] = another dose, or the depositor's remark. Shown are actives, neighbours in structure and some others; about 10% of the full set was active somewhere. Unless noted, calls follow the shape of the dose curve; as a rule, active = well fitted curve in the direction sought with a large enough effect; inconclusive = small, poorly fitted or top-dose-only effect, or another doubt; inactive = no such curve, though single readings can be large; an effect the other way counts as inactive or inconclusive. % is scaled to controls: 0 for no effect and ±100 for the full control effect; potency is read from the fitted curve at half-maximal effect.

SMILES | HEK cytotox | 3T3 cytotox | GPT2 inh | Luciferase inh | hNpr1 antagonist
O[C@H]1[C@H](NCc2ccco2)[C@H]2CO[C@H](O2)[C@@H]1N1CCCCC1 | 3%[172 µM] | 4%[174 µM] | -3%[88.5 µM] | i | -1%[70.6 µM]
O=C(c1ccc2c(c1)N(C(=O)c1ccccc1)CC2)N1CCN(c2cccc(Cl)c2)CC1 | 32µM* | ? | -20% | i | -25%
COC(=O)c1ccc2nc(C[C@@H]3C[C@@H](C(C)C)[C@H](CNC4CCN(C)CC4)C=C3C)[nH]c2c1 | 22µM* | 25µM* | i | i | -13%
O=C(NCc1ccc2c(c1)OCO2)C1CCCCN1Cc1ccc(-c2ccsc2)cc1 (centres undefined) | 22µM* | 13µM* | 4% | · | ·
Cn1cccc1C(=O)N1CCCC(n2cc(-c3nc(C4CC4)no3)nn2)C1 (centres undefined) | -27% | -12% | -4% | i | 0%
O=[S+]([O-])(c1cccc(C(F)(F)F)c1)N1CCC2(CC(c3cccc(C(F)(F)F)c3)=NO2)C1 (centres undefined) | -25% | ? | -14% | · | ·
CN(Cc1ccccc1)Cc1cn([C@H]2CO[C@H]3[C@@H]2OC[C@@H]3NS(=O)(=O)c2cccc3cccnc23)nn1 | -17% | -26% | 4.5µM* | i | -1%
Clc1ccc(-c2nnc3n2CCN(Cc2cncs2)C3)cc1 | i | ? | 3% | · | ·
Cn1ncc2c(C(=O)Nc3cccnc3)cc(-c3ccccc3C(F)(F)F)nc21 | i | i | · | · | ·
CN(C)C[C@@H]1CN(S(C)(=O)=O)C[C@H]1NC(=O)c1ccnn1C | 2% | 2% | i | i | -2%
COc1ccc(CN2CCC3(C2)C(=O)Nc2ccccc23)cc1 (centres undefined) | ? | -1% | i | · | ·
CCCN(C)c1nccnc1OC1CCN(C(=O)c2ccc(OC)cc2)C1 (centres undefined) | 45µM* | -23% | -13% | 40µM* | -15%
COc1ccccc1C(=O)Nc1cc(C2CC2)nn1-c1ccccc1 | ? | 22µM* | i | · | ·
COc1ccc(CN2Cc3[nH]nc(-c4ccc(C(=O)N5CCOCC5)cc4)c3CC2=O)cc1 | 79µM* | -24% | -13% | i | -7%
O=C(Cc1c[nH]c2ncc(-c3ccccc3)cc12)Nc1ccc(N2CCOCC2)cc1 | 63µM* | 25µM* | -4%[88.5 µM] | i | -23%[70.6 µM]
CC(=O)NCCNC(=O)[C@@H]1Cc2cn(Cc3cc(C)on3)c3cccc(c23)[C@H](CC(C)C)N1 | ? | -8% | -20% | i | 4%
Cc1ccc(C(=O)N[C@H]2CO[C@H]3[C@@H]2OC[C@@H]3Nc2nccc(-c3cccs3)n2)cc1 | -3%[172 µM] | -16%[174 µM] | 0%[88.5 µM] | i | -5%[70.6 µM]
COc1cccc(CCC(=O)N2CCC(Cc3nc(C4CCOCC4)no3)CC2)c1 | -9% | -9% | i | i | -17%
COc1ccc(-c2cc(N3CCN(C(=O)c4ccc(C)c(F)c4)CC3)n[nH]2)cc1 | ? | ? | i | i | -3%
CN(c1ccccc1)c1cc(=O)c2ccnc(NCCc3ccccn3)c2o1 | ? | 25µM* | 4%[88.5 µM] | i | 1%[70.6 µM]
O=C(NC1CC1)c1cc(-c2cccc(C(F)(F)F)c2)c2cccn2n1 | 35µM* | ? | i | · | ·
O=C([C@@H]1C[C@H](Oc2cccnc2)CN1C(=O)Cc1ccccc1)N1CCCC1 | ? | -27% | i | i | 3%
Cc1ccc(C(=O)N2CCN(c3nccc(Nc4ccccc4Cl)n3)CC2)cc1 | 22µM* | ? | i | · | ·
COCC(=O)Nc1ccc(-c2noc([C@@H]3CCCN3CC(C)(C)C)n2)cn1 | 100µM* | ? | -9%[88.5 µM] | i | -21%[70.6 µM]
Cc1ccc(NC(=O)Cn2c(=O)c(-c3noc(C)n3)c3n(c2=O)CCCCC3)c(Cl)c1 | -5% | -8% | -7% | i | -26%
SMILES | HEK cytotox | 3T3 cytotox | GPT2 inh | Luciferase inh | hNpr1 antagonist
COc1ncccc1Nc1cnc2ccc(-c3ccc(F)cc3)nn12 | ? | ? | ? | i | -2%[70.6 µM]
CC1(C(=O)NCc2ccncc2)CCCc2cnc(Nc3ccccc3)nc21 (centres undefined) | -24%[172 µM] | 100µM* | i | i | 0%[70.6 µM]
Cc1ccc(C(=O)NCCn2ccn3nc(-c4ccc(C)cc4C)cc3c2=O)cc1 | i | -7% | i | ? | 4%
COCCCn1c(=O)c(C(=O)N2CCN(C(=O)c3ccccc3C)CC2)nc2cccnc21 | -1% | -14% | -7% | · | ·
Cc1ccc(Nc2ccnc(N3CCCN(C(=O)NC4CCCC4)C3)n2)cc1 | 16µM* | 25µM* | i | · | ·
O=C(NCCc1ccc(Cl)cc1)c1cc(-c2cccs2)c2cccn2n1 | 45µM* | ? | -4% | · | ·
COc1ccccc1-c1cccc(C(=O)N2CCC[C@H]2C(=O)NCC2CC2)c1 | ? | -19%[138 µM] | i | · | ·
CN(C)CCOCC1(C)COc2ccc(C(=O)Nc3cccc(Cl)c3)cc2N1 (centres undefined) | 63µM* | 45µM* | -16%[88.5 µM] | 45µM* | -13%[70.6 µM]
CCc1nc2c(c(-c3ccc(OC)cc3)n1)CN(C(=O)c1ccc3c(c1)OCO3)CC2 | -7% | 40µM* | i | · | ·
Cc1cc(C)cc(-c2ccc(CN3CCCC(NC(=O)c4ccccc4F)C3)cc2)c1 (centres undefined) | 79µM* | ? | i | · | ·
CS(=O)(=O)c1ccc(-c2cnc([C@@H]3COCCN3Cc3cnc4ccccc4c3)[nH]2)cc1 | -23% | -16% | -10% | i | 5%
COc1ccc(OCc2nnc(C(=O)N3CCC[C@@H]3c3nc4ccccc4[nH]3)n2-c2ccccc2)cc1 | -11% | 11µM* | -5% | i | 4%
Cc1ccc(CN2CC(O)CN(C(=O)OCc3ccccc3)CC2=O)cc1 (centres undefined) | ? | -26% | · | · | ·
COc1ccc(-n2nc(C)c([C@@H]3C=C[C@@H](NC(=O)NC4CCCCC4)C3)c2C)cc1 | ? | ? | -2%[88.5 µM] | ? | 22µM*
O=C(NCc1ccc(Cl)cc1)c1ccc2nnc(C3CCCC3)n2c1 | ? | 32µM* | -40% | · | ·
CSCCNC(=O)C1CCCN(c2nccc(Nc3ccc(C)cc3)n2)C1 (centres undefined) | ? | ? | 0% | · | ·
